Measurements from PubChem BioAssay AID1159580 (chemical genetic matrix, 2015).
About 2,000 (36%) of roughly 5,500 compounds were called active. Inconclusive results (about 18%) are left out. Rule as the data show it: active = normalized growth mostly below about 0.91 (no sharp cut-off); inconclusive = no clear call, values can overlap the other calls; inactive = mostly above about 0.92. Some of the results follow.

Assay: chemical genetic growth profiling, strain panel (AID 1159580);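 also: tested at 20 µM; growth read once vehicle control cultures reached saturation at 30 °C; 1 = growth at the plate median or of vehicle wells; lower values mean less growth of the strain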
Conditions: growth OD

Measured: normalized growth

CO[C@@]12[C@@H]3NC3CN1C1=C(C(=O)C(N)=C(C)C1=O)[C@@H]2COC(N)=O (some centres not stated)
inactive: S. cerevisiae deletion strains, locus YJR075W, strain HOC1, stronger effect = lower value 0.995 | S. cerevisiae deletion strains, locus YKL009W, strain mrt4, stronger effect = lower value 0.964 | S. cerevisiae deletion strains, locus YKL068W, stronger effect = lower value 0.984 | S. cerevisiae deletion strains, locus YKL085W, strain MDH1 (second series), stronger effect = lower value 0.983 | S. cerevisiae deletion strains, locus YKL085W, strain MDH1, stronger effect = lower value 0.983 | S. cerevisiae deletion strains, locus YKL160W, strain elf1, stronger effect = lower value 0.974 | S. cerevisiae deletion strains, locus YKL190W, strain CNB1, stronger effect = lower value 1 | S. cerevisiae deletion strains, locus YKR001C, strain vps1, stronger effect = lower value 0.982 | S. cerevisiae deletion strains, locus YKR026C, strain gcn3, stronger effect = lower value 0.964 | S. cerevisiae deletion strains, locus YKR091W, strain srl3, stronger effect = lower value 0.959 | S. cerevisiae deletion strains, locus YLL001W, strain dnm1, stronger effect = lower value 0.929 | S. cerevisiae deletion strains, locus YLL026W, stronger effect = lower value 0.977 | S. cerevisiae deletion strains, locus YLL041C, strain sdh2, stronger effect = lower value 0.977 | S. cerevisiae deletion strains, locus YLR027C, strain aat2, stronger effect = lower value 0.953 | S. cerevisiae deletion strains, locus YLR039C, strain RIC1, stronger effect = lower value 1.01 | S. cerevisiae deletion strains, locus YLR058C, strain SHM2, stronger effect = lower value 0.999 | S. cerevisiae deletion strains, locus YLR102C, strain apc9, stronger effect = lower value 0.986 | S. cerevisiae deletion strains, locus YLR113W, strain HOG1, stronger effect = lower value 0.973 | S. cerevisiae deletion strains, locus YLR221C, strain rsa3, stronger effect = lower value 1.01 | S. cerevisiae deletion strains, locus YLR258W, strain gsy2, stronger effect = lower value 0.992 | S. cerevisiae deletion strains, locus YLR262C, strain YPT6 (second series), stronger effect = lower value 0.938 | S. cerevisiae deletion strains, locus YLR262C, strain YPT6, stronger effect = lower value 0.947 | S. cerevisiae deletion strains, locus YLR268W, strain sec22, stronger effect = lower value 1.01 | S. cerevisiae deletion strains, locus YLR320W, strain mms22, stronger effect = lower value 1.01 | S. cerevisiae deletion strains, locus YLR330W, strain CHS5, stronger effect = lower value 0.987 | S. cerevisiae deletion strains, locus YLR342W, strain FKS1 (second series), stronger effect = lower value 1 | S. cerevisiae deletion strains, locus YLR342W, strain FKS1, stronger effect = lower value 0.952 | S. cerevisiae deletion strains, locus YLR357W, strain rsc2, stronger effect = lower value 0.961 | S. cerevisiae deletion strains, locus YLR370C, strain arc18, stronger effect = lower value 0.96 | S. cerevisiae deletion strains, locus YLR371W, strain rom2, stronger effect = lower value 0.961 | S. cerevisiae deletion strains, locus YLR384C, strain iki3, stronger effect = lower value 0.953 | S. cerevisiae deletion strains, locus YLR418C, strain cdc73, stronger effect = lower value 1.05 | S. cerevisiae deletion strains, locus YML016C, strain PPZ1, stronger effect = lower value 1 | S. cerevisiae deletion strains, locus YML032C, strain rad52, stronger effect = lower value 0.96 | S. cerevisiae deletion strains, locus YML120C, strain ndi1, stronger effect = lower value 0.94 | S. cerevisiae deletion strains, locus YML124C, strain tub3, stronger effect = lower value 0.979 | S. cerevisiae deletion strains, locus YMR058W, strain fet3, stronger effect = lower value 0.942 | S. cerevisiae deletion strains, locus YMR078C, strain ctf18, stronger effect = lower value 0.975 | S. cerevisiae deletion strains, locus YMR125W, strain sto1, stronger effect = lower value 0.982 | S. cerevisiae deletion strains, locus YMR129W, stronger effect = lower value 0.975 | S. cerevisiae deletion strains, locus YMR205C, strain PFK2, stronger effect = lower value 0.996 | S. cerevisiae deletion strains, locus YMR223W, strain ubp8, stronger effect = lower value 0.977 | S. cerevisiae deletion strains, locus YMR231W, strain pep5, stronger effect = lower value 0.949 | S. cerevisiae deletion strains, locus YMR263W, strain SAP30, stronger effect = lower value 1.01 | S. cerevisiae deletion strains, locus YMR307W, strain GAS1, stronger effect = lower value 1.02 | S. cerevisiae deletion strains, locus YNL067W, strain RPL9B, stronger effect = lower value 1.02 | S. cerevisiae deletion strains, locus YNL071W, strain lat1, stronger effect = lower value 0.971 | S. cerevisiae deletion strains, locus YNL128W, strain TEP1, stronger effect = lower value 1 | S. cerevisiae deletion strains, locus YNL153C, strain GIM3, stronger effect = lower value 1.03 | S. cerevisiae deletion strains, locus YNL183C, strain NPR1, stronger effect = lower value 0.94 | S. cerevisiae deletion strains, locus YNL209W, strain ssb2, stronger effect = lower value 0.972 | S. cerevisiae deletion strains, locus YNL233W, strain BNI4, stronger effect = lower value 1.05 | S. cerevisiae deletion strains, locus YNL248C, strain rpa49, stronger effect = lower value 0.99 | S. cerevisiae deletion strains, locus YNL250W, strain rad50, stronger effect = lower value 0.975 | S. cerevisiae deletion strains, locus YNL271C, strain bni1, stronger effect = lower value 0.979 | S. cerevisiae deletion strains, locus YNL298W, strain CLA4, stronger effect = lower value 0.978 | S. cerevisiae deletion strains, locus YNL307C, strain MCK1, stronger effect = lower value 0.979 | S. cerevisiae deletion strains, locus YNL322C, strain KRE1 (second series), stronger effect = lower value 0.945 | S. cerevisiae deletion strains, locus YNL322C, strain KRE1, stronger effect = lower value 0.997 | S. cerevisiae deletion strains, locus YNR049C, strain mso1, stronger effect = lower value 0.978 | S. cerevisiae deletion strains, locus YNR052C, strain pop2, stronger effect = lower value 0.96 | S. cerevisiae deletion strains, locus YOL006C, strain TOP1, stronger effect = lower value 1.04 | S. cerevisiae deletion strains, locus YOL012C, strain htz1 0.963 | S. cerevisiae deletion strains, locus YOL147C, strain pex11, stronger effect = lower value 0.984 | S. cerevisiae deletion strains, locus YOR001W, strain rrp6, stronger effect = lower value 0.946 | S. cerevisiae deletion strains, locus YOR061W, strain CKA2, stronger effect = lower value 1.01 | S. cerevisiae deletion strains, locus YOR069W, strain VPS5, stronger effect = lower value 1 | S. cerevisiae deletion strains, locus YOR070C, strain gyp1, stronger effect = lower value 0.993 | S. cerevisiae deletion strains, locus YOR080W, strain dia2, stronger effect = lower value 0.968 | S. cerevisiae deletion strains, locus YOR083W, strain WHI5, stronger effect = lower value 0.94 | S. cerevisiae deletion strains, locus YOR106W, strain vam3, stronger effect = lower value 0.929 | S. cerevisiae deletion strains, locus YOR136W, strain idh2, stronger effect = lower value 0.981 | S. cerevisiae deletion strains, locus YOR144C, strain elg1, stronger effect = lower value 0.985 | S. cerevisiae deletion strains, locus YOR184W, strain ser1, stronger effect = lower value 0.948 | S. cerevisiae deletion strains, locus YOR231W, strain MKK1, stronger effect = lower value 0.982 | S. cerevisiae deletion strains, locus YOR265W, strain rbl2, stronger effect = lower value 0.963 | S. cerevisiae deletion strains, locus YOR270C, strain vph1, stronger effect = lower value 1 | S. cerevisiae deletion strains, locus YOR290C, strain snf2, stronger effect = lower value 0.998 | S. cerevisiae deletion strains, locus YOR316C, strain cot1, stronger effect = lower value 0.994 | S. cerevisiae deletion strains, locus YPL051W, strain arl3, stronger effect = lower value 0.985 | S. cerevisiae deletion strains, locus YPL055C, strain LGE1, stronger effect = lower value 1.02 | S. cerevisiae deletion strains, locus YPL078C, strain atp4, stronger effect = lower value 0.921 | S. cerevisiae deletion strains, locus YPL106C, strain sse1, stronger effect = lower value 0.951 | S. cerevisiae deletion strains, locus YPL240C, strain hsp82, stronger effect = lower value 0.979 | S. cerevisiae deletion strains, locus YPL241C, strain CIN2, stronger effect = lower value 0.998 | S. cerevisiae deletion strains, locus YPL256C, strain CLN2, stronger effect = lower value 0.971 | S. cerevisiae deletion strains, locus YPR119W, strain clb2, stronger effect = lower value 0.995 | S. cerevisiae deletion strains, locus YPR141C, strain kar3, stronger effect = lower value 0.983 | S. cerevisiae deletion strains, locus YPR163C, strain tif3, stronger effect = lower value 0.966 | S. cerevisiae deletion strains, locus YPR167C, strain met16, stronger effect = lower value 0.987 | S. cerevisiae deletion strains, strain wtn01, stronger effect = lower value 1.02 | S. cerevisiae strains, strain wild type, stronger effect = lower value 0.997
